# Screening results (PubChem)
# Shiga toxin inh: A qHTS for Small Molecule Inhibitors of Shiga Toxin; Vero cells, Shiga toxin protein synthesis inhibition reporter; inhibition, % at 38.7 µM; AID 2315, 2010; 9.2% of 290,000 active; in the data active = inhibition mostly above about 28%, no sharp cut-off; inactive = mostly below about 43%; also: 0% is about no effect
# Lassa entry inh: qHTS for Inhibitors of binding or entry into cells for Lassa Virus; 1.2% of 300,000 active; Lassa virus pseudotype entry inhibition, cell reporter; Potency, µM (highest dose often 37.9 µM), inactives show at the top dose activity change, negative = inhibition, actives largely listed as inhibitors; AID 540256, 2011; calls by dose curve; tested in HEK293 cells; also: potency is read from the fitted curve at half-maximal effect; % is scaled to controls: 0 for no effect and ±100 for the full control effect; nearly all actives have a fitted effect of over 50% in size
# Pf growth 96h: Primary qHTS for delayed death inhibitors of the malarial parasite plastid, 96 hour incubation. P. falciparum luciferase reporter growth, 96 h. 6.9% of 320,000 active. AID 504834, 2011. Potency, µM (top dose mostly 28.7 µM), without a hit: at the top dose activity change, negative = inhibition, hits mostly inhibitors; also: potency is read from the fitted curve at half-maximal effect; % is scaled to controls: 0 for no effect and ±100 for the full control effect
#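 Cell-based qHTS: luciferase-tagged P. falciparum in erythrocytes (2% hematocrit, 0.05% parasitemia final) incubated with compounds for 96 hours, 37 C, 5% CO2; luciferase detection reagent then added and luminescence measured.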
# Cycloheximide cs: Cycloheximide Counterscreen for Small Molecule Inhibitors of Shiga Toxin. 12% of 300,000 active. cell reporter, cycloheximide protein synthesis inhibition counterscreen. max response, %. AID 2314, 2010; in the data active = max response mostly above about 13%, no sharp cut-off; inactive = mostly below about 14%; also: read at 38.3 µM for the half of the compounds with a filed dose; 0% is about no effect
# Pf growth 48h: Primary qHTS for delayed death inhibitors of the malarial parasite plastid, 48 hour incubation | P. falciparum luciferase growth in erythrocytes, 48 h | Potency, µM (doses to about 28.7 µM), inactives show at the top dose activity change, negative = inhibition, usual class: inhibitors | 5.9% of 310,000 active; also: potency is read from the fitted curve at half-maximal effect; % is scaled to controls: 0 for no effect and ±100 for the full control effect
#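 Growth was read as firefly luciferase luminescence after a 48 h, 37 C, 5% CO2 exposure of compounds to reporter-bearing P. falciparum cultures (0.1% parasitemia, 2% hematocrit final) in Albumax-supplemented RPMI 1640.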
# MARV entry inh: qHTS for inhibitors of binding or entry into cells for Marburg Virus; Marburg virus pseudotyped entry inhibition, cell reporter; Potency, µM (titrated, usually from 37.8 µM), inactives show at the highest dose activity change, negative = inhibition, usual class: inhibitors; 1.8% of 300,000 active; calls by dose curve; tested in HEK293 cells; also: potency is read from the fitted curve at half-maximal effect; % is scaled to controls: 0 for no effect and ±100 for the full control effect
# An asterisk follows results filed as active; i = inactive; ? = inconclusive; . = no result shown; [ ] = another dose, or the depositor's remark. Compounds with a hit are over-represented: about 19% of the library has one in this group of screens. Unless noted, calls follow the shape of the dose curve; as a rule, active = well fitted inhibition curve with a large enough effect; inconclusive = small, poorly fitted or top-dose-only effect, or another doubt; inactive = no such curve, though single readings can be large or run the other way.
SMILES,Shiga toxin inh,Lassa entry inh,Pf growth 96h,Cycloheximide cs,Pf growth 48h,MARV entry inh
COc1ccc(NS(=O)(=O)c2ccc(C)c(C(=O)NCc3cccnc3)c2)cc1,-27,7%,24%,2,8%,18%
Cc1sc(C(=O)Nc2ccc3ccccc3c2)cc1CC(=O)O,20,14%,-17%,12,53%,3%[46.1 µM]
COC(=O)CSc1nnc(-c2ccc(S(=O)(=O)N3CCCC3)cc2)n1C,-27,2%,5%,-3,9%,-1%
CCOc1ccc(NC(=O)COc2ccccc2)c([N+](=O)[O-])c1,82*,?,-28%,28*,130%,?
O=C(/C=C/c1ccc(Cl)cc1)NC(=S)Nc1ccc(CN2CCOCC2)cc1,1,-1%,?,-13,-15%,0%[46.1 µM]
Cc1ccc2nc(CSc3nnc(NC(=O)CC(C)C)s3)cc(=O)n2c1,.,0%[46.1 µM],.,.,.,.
O=C(Nc1ccc(N2CCN(C(=O)c3ccc(Cl)cc3)CC2)cc1)c1ccc2c(c1)OCCO2,-4,?,?,-2,.,?
Cn1nc([N+](=O)[O-])nc1Sc1ccc(Cl)cc1,-4,19%,-5%,-1,?,7%
CC(C)C(C(=O)Nc1nccs1)N1C(=O)c2ccccc2C1=O (stereo not given),-16,3%,8%,-4,13%,0%[46.1 µM]
CCOC(=O)C(NC(=O)c1ccc(OC)cc1)(OCC1(CC)COC1)C(F)(F)F (stereo not given),-28,-4%,13µM*,-3,13µM*,5%
CC(=O)c1ccc(N2CCN(c3ncccn3)CC2)cc1,48,10%,70%,29*,80%,3%[46.1 µM]
Cn1c(SCC(=O)NCc2cccs2)nnc1-c1ccncc1,-3,6%,0%,-3,5%,-2%
O=C(c1cc(-c2ccccc2)on1)N1CCCCCC1,71*,13µM*,23%,29*,147%,?
C=COc1ccc(N2C(=O)c3ccccc3OC2C)cc1 (stereo not given),.,-29%,84%,10,15%,?
c1cc2c3c(cccc3c1)NC1(CCC3(CC1)Nc1cccc4cccc(c14)N3)N2,3,.,6.6µM*,-2,9.3µM*,.
CCOC(=O)C1Oc2ccccc2C(c2ccc(C)cc2)=C1C(=O)OC (stereo not given),i,.,.,19*,.,.
CCOc1cc(C(=S)N2CCCC2)ccc1OCC(=O)Nc1c(C)cc(C)cc1C,-4,-22%,41%,-3,2.3µM*,-24%
COC(=O)c1ccc(OCC2c3cc(OC)c(OC)cc3CCN2C(=O)c2ccco2)cc1 (stereo not given),-17,4.1µM*,?,10,15µM*,?
O=C(CN(C1CCCCC1)S(=O)(=O)c1ccccc1)N1CCCC1,-3,16%,-1%,-2,5%,5%
O=C(NNC(=O)C1CC1)c1ccc(-c2ccccc2)cc1,1,3%,-18%,8,.,12%
O=C(O)Cn1c(=O)c2c3c(sc2n(Cc2ccccc2)c1=O)CCCC3,-16,.,35%,-5,10%[0.00184 µM],.
c1ccc(Cn2nnc3c(NCC4CCCO4)ncnc32)cc1 (stereo not given),56,4%,12µM*,9,42%,23%
CCSc1nnc(NC(=O)C(CC)(C(F)(F)F)C(F)(F)F)s1,33,13µM*,52%,1,.,?
Cc1ccc(NC(=O)Nc2cccc([N+](=O)[O-])c2)cc1F,54*,?,?,31*,12%,?
Cc1ccn2cc(C(=O)N3CCCC(Nc4ccc(F)cc4)C3)nc2c1 (stereo not given),22,-9%,85%,8,2%,9%
SMILES,Shiga toxin inh,Lassa entry inh,Pf growth 96h,Cycloheximide cs,Pf growth 48h,MARV entry inh
O=C(CCOc1ccccc1)Nc1ccccc1[N+](=O)[O-],54,1%,-4%,27*,36%,4%
COc1ccccc1CCC(=O)Nc1ccc2c(c1)CN(CCCn1cccn1)CC2,7,.,-15%,-3,8.3µM*,.
O=C1NC(=O)N(Cc2ccco2)C(=O)/C1=C/C=C/c1ccco1,-4,?,?,0,12%,?
COc1ccccc1NC(=O)C(C)OC(=O)C1CC(=O)N(c2ccc3c(c2)OCCO3)C1 (stereo not given),-2,-12%,62%,-1,1%,-1%[46.1 µM]
Cc1cc(C)c2c(CN3CC(C)OC(C)C3)cc(=O)oc2c1C (stereo not given),-6,19%[46.1 µM],?,-1,?,?
COc1ccc(CCN2C(=O)C3C4C=CC(C5CC45)C3C2=O)cc1OC (stereo not given),16,-13%,36%,5,17%,-2%[46.1 µM]
COc1ccc(CCC(C)NCc2cccc(Br)c2)cc1 (stereo not given),-10,.,8.3µM*,-1,-7%,.
CCOC(=O)C1CCN(C(=O)c2cc3c(-c4ccc(OC)c(OC)c4)nn(C)c3s2)CC1,-16,.,?,-2,.,1%
O=C(CN1C(=O)C2C3C=CC(C3)C2C1=O)Nc1ccc2c(c1)OCCO2 (stereo not given),60*,?,54%,17,57%,?
COc1ccc(NCc2nn(CC(=O)c3ccc(Br)cc3)c3[n+]2CCCCC3)cc1,32,6%,?,26,1.9µM*,-3%
O=C(CNC(=O)c1ccc(Cl)cc1)NC1CCCCC1,-30,.,57%,5,25%,.
CCn1ccc(C(=O)Nc2ccc(Cl)cn2)n1,80,.,-18%,39*,.,.
Cc1cc(N/N=C2/CCCc3ccccc32)nc2ccccc12,57*,.,?,54*,?,.
CNc1nc(-c2ccccc2)nc(-c2ccccc2)c1C#N,13,-13%,-3%,-2,18%,-10%
COc1ccc(CN2C(=O)c3cccnc3C2=O)cc1S(=O)(=O)NCc1ccco1,51*,.,?,21*,49%,.
Cc1cccn2c(=O)c(C=O)c(N3CCN(c4ccc(F)cc4)CC3)nc12,-5,.,-3%[5.75 µM],5,37%,.
Cc1ccc(S(=O)(=O)NC(C)c2ccccc2)cc1[N+](=O)[O-] (stereo not given),-6,4%[46.1 µM],12µM*,-1,16%,-2%[46.1 µM]
COc1ccc(NC(=O)C2=Cc3cccc(OC)c3OC2)cc1,60*,.,50%,31*,29%,-30%[46.1 µM]
CCOc1ccccc1NC(=O)CSc1ncnc2c1oc1ccccc12,-12,52%[14.3 µM],275%,23*,-15%,1%
COCCCNC(=S)NNC(=S)Nc1cccc(Cl)c1,90*,.,-10%,28*,?,.
CN(C(=O)CN1C(=O)C2C3CC(C(Br)C3Br)C2C1=O)C1CCCCC1 (stereo not given),-4,-9%[46.1 µM],1%,-4,5.9µM*,?
COc1ccc(OCc2ccc(/C=N\NC(=O)c3sccc3C)o2)cc1,68*,.,35%,25*,34%,.
CC(=O)c1cccc(NC(=O)CSc2ccc(-c3ccc4c(c3)OCO4)nn2)c1,3,15%,20%,8,73%,-1%
NC(=O)[C@@H]1CC2(CC(c3cccc(NC(=O)[C@@H]4CCC(=O)N4)c3)=NO2)CN1C(=O)Cc1ccc([N+](=O)[O-])cc1 (stereo not given in full),-4,.,31%,-4,33%,.
COc1ccc2cc(C#N)c(Nc3cccc(F)c3)nc2c1,19,-5%,26%,-4,4%,9%
COc1ccc(C(=O)CN2C3=NCCCN3c3ccccc32)cc1OC,-12,4%,-24%,-3,5%,?
